Test [1] in a line: qHTS assay to identify small molecule antagonists of the estrogen receptor alpha (ER-alpha) signaling pathway using the BG1 cell line in the presence of 0.1 nM 17-beta-estradiol - cell viability counter screen (AID 1259241). Also: % is scaled to controls: 0 for no effect and ±100 for the full control effect; nearly all actives have a fitted effect of over 40% in size. The method in brief:
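Viability in VM7Luc4E2 cells after 22 hr compound exposure under 0.1 nM 17beta-estradiol stimulation, by CellTiter-Fluor.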
In general terms: In qHTS, concentration-response curves come from the screen itself.

In test [2] the target is Estrogen receptor (Homo sapiens) (UniProt P03372). The experiment in a line: qHTS assay to identify small molecule antagonists of the estrogen receptor alpha (ER-alpha) signaling pathway using the BG1 cell line in the presence of 0.1 nM 17-beta-estradiol (AID 1259244). Also: nearly all actives have a fitted effect of over 50% in size. Also: potency is read from the fitted curve at half-maximal effect. The method, boiled down: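 VM7Luc4E2; 4xERE-luciferase; 0.1 nM E2 final; 22 h co-incubation, 37C; ONE-Glo luminescence after 30 min at room temperature.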
Chain of Estrogen receptor (Homo sapiens) (P03372 whole entry, looked up): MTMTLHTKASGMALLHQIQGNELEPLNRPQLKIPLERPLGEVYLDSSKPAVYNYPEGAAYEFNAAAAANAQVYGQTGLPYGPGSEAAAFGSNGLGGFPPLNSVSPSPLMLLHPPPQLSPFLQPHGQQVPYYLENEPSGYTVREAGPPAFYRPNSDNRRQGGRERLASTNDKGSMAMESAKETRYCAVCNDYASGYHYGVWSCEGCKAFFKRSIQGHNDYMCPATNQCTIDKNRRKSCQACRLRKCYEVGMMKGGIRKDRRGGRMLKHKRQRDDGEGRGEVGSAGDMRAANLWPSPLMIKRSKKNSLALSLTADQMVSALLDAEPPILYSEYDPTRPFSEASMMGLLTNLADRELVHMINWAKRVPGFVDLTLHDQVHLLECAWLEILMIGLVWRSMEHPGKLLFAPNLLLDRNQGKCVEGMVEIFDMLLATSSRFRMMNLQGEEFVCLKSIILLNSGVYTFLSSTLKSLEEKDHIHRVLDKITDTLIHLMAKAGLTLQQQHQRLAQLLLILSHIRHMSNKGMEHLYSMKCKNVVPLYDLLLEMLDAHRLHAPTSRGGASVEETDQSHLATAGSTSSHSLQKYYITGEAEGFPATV

A short description of test [3]: qHTS assay to identify small molecule HDAC inhibitors (AID 1259364).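 Also: wild-type HCT-116 cells with endogenous class I/II HDAC activity; top concentration of the series differs between compounds; % is scaled to controls: 0 for no effect and ±100 for the full control effect; nearly all actives have a fitted effect of over 45% in size.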 The method, boiled down:
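Relative class I and II HDAC activity is taken from the luminogenic signal in HCT-116 cells, with compound exposure 2 hr and reagent development 30 min at room temperature.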

Test [4] can be described thus: qHTS assay to identify small molecule agonists of the sonic hedgehog signaling (Shh) pathway - cell viability counter screen (AID 1259366). Also: nearly all actives have a fitted effect of over 50% in size. Also: potency is read from the fitted curve at half-maximal effect. The method, boiled down: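 Stable Gli1-Luc NIH/3T3 clone, 2,000 cells/well. Compound exposure 24hr at 37C. Read-out: CellTiter-Fluor fluorescence.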
Test [5] in a line: qHTS assay to identify small molecule antagonists of the sonic hedgehog signaling (Shh) pathway - cell viability counter screen (AID 1259367). Also: % is scaled to controls: 0 for no effect and ±100 for the full control effect; nearly all actives have a fitted effect of over 55% in size. The method in brief:
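Using CellTiter-Fluor, viability of Gli1-Luc reporter 3T3 cells is read by fluorescence in the wells used for the Shh luciferase assay. Treatment lasts 23 hr with conditioned medium, then reagent 1 hr at 37C.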

Test [6] can be described thus: qHTS assay to identify small molecule agonists of the sonic hedgehog signaling (Shh) pathway (AID 1259368; calls by dose curve;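 also: NIH/3T3-derived 3T3Gli1-Luc cells carrying a stable Gli1-driven firefly luciferase reporter; series mostly up to about 92 µM; % is scaled to controls: 0 for no effect and ±100 for the full control effect; nearly all actives have a fitted effect of over 15% in size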). The method, boiled down: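 Mouse fibroblast (NIH/3T3) reporter cells with stably integrated Gli1-Luc were treated 24 hr with compound; firefly luciferase luminescence served as the read-out.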
A short description of test [7]: qHTS assay to identify small molecule antagonists of the sonic hedgehog signaling (Shh) pathway (AID 1259369; calls by dose curve; also: nearly all actives have a fitted effect of over 45% in size; also: potency is read from the fitted curve at half-maximal effect). The method in brief: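 Conditioned medium drives Shh signalling in 3T3Gli1-Luc cells; compounds in DMSO co-applied, 24hr at 37 C, then luciferase luminescence.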
Test [8] can be described thus: qHTS assay to identify small molecule agonists of the androgen receptor (AR) signaling pathway in the presence of an antagonist - cell viability counter screen (AID 1259379). Also: nearly all actives have a fitted effect of over 25% in size. Also: potency is read from the fitted curve at half-maximal effect. The method, boiled down: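 A CellTiter-Fluor read-out measured viability of MDA-kb2 reporter cells (MMTV promoter with AR and GR response elements). Treatment: nilutamide 3.0uM final with compounds at 15 concentrations, 16 hr, 37C, 0% CO2.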

The nature of test [9]: qHTS assay to identify small molecule agonists of the estrogen receptor beta (ER-beta) signaling pathway - cell viability counter screen (AID 1259380). Also: nearly all actives have a fitted effect of over 30% in size. Also: potency is read from the fitted curve at half-maximal effect. The method in brief: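 Cells used were ER-beta-UAS-bla HEK293T in medium with 2% charcoal-stripped FBS. They were treated for 16 hr at 37C. Viability came from CellTiter-Glo luminescence.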
Test [10] can be described thus: qHTS assay to identify small molecule antagonists of the estrogen receptor beta (ER-beta) signaling pathway - cell viability counter screen (AID 1259382). Also: series mostly up to about 92 µM; % is scaled to controls: 0 for no effect and ±100 for the full control effect; nearly all actives have a fitted effect of over 55% in size. The method, boiled down: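 Agonist-stimulated (1nM E2) ER-beta-UAS-bla HEK293T cells are incubated with library compounds for 16 hr at 37C. Cell viability is then assessed in the reporter-assay wells by adding CellTiter-Glo and reading luminescence after 30 min.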

Test [11] has as its target Estrogen receptor (Homo sapiens) (UniProt P03372). The experiment in a line: qHTS assay to identify small molecule agonists of the estrogen receptor alpha (ER-alpha) signaling pathway in the presence of an antagonist (AID 1259383; calls by dose curve; also: top concentration of the series differs between compounds; % is scaled to controls: 0 for no effect and ±100 for the full control effect; nearly all actives have a fitted effect of over 15% in size). The method, boiled down:
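Using VM7Luc4E2 cells seeded 24hr before treatment, antagonist ICI-182,780 (10.0nM final) was added, followed by compounds at 15 concentrations. Plates incubated 22hr; ONE-Glo luminescence quantified reporter activity.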

A short description of test [12]: qHTS assay to identify small molecule agonists or antagonists of the thyroid stimulating hormone receptor (TSHR) signaling pathway - wild type cell line counter screen (AID 1259384; calls by dose curve; also: % is scaled to controls: 0 for no effect and ±100 for the full control effect). The method in brief: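 Counter screen in untransfected Hek293: compounds (15-point titration, triplicate) plus phosphodiesterase inhibitor Ro20-1724 added after 18 h plating; 30 min RT. Intracellular cAMP via competitive d2/cryptate immunoassay, 1 h incubation.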

A short description of test [13]: qHTS assay to identify small molecule phospholipidosis (PLD) inducers (AID 1259344; active = well fitted curve in the direction sought with a large enough effect; an effect the other way counts as inactive or inconclusive; also: % is scaled to controls: 0 for no effect and ±100 for the full control effect). The method in brief:
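Fluorescent phospholipid staining (LipidTOX Red) measured by automated microscopy in fixed HepG2 cells after 24 h treatment; nuclei counterstained with Hoechst 33342; amiodarone as reference inducer.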

The nature of test [14]: qHTS assay to identify small molecule HDAC inhibitors - cell viability counter screen (AID 1259365). Also: series mostly up to about 92 µM; % is scaled to controls: 0 for no effect and ±100 for the full control effect; nearly all actives have a fitted effect of over 50% in size. The method, boiled down:
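Cytotoxicity was gauged in wild-type HCT-116 cells after a brief 2hr treatment with DMSO-dissolved compounds at 37C and 5% CO2, using CellTiter-Glo luminescence developed for 30min at room temperature.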

In test [15] the target is Thyrotropin receptor (Homo sapiens) (UniProt P16473). The experiment in a line: qHTS assay to identify small molecule antagonists of the thyroid stimulating hormone receptor (TSHR) signaling pathway (AID 1259385; calls by dose curve; also: nearly all actives have a fitted effect of over 20% in size; also: potency is read from the fitted curve at half-maximal effect). The method in brief: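 Antagonist mode: compound-treated TSHR-expressing HEK293 cells were stimulated with 1.5 ng/mL TSH (final) in presence of Ro20-1724 for 30 min at RT. HTRF cAMP detection after 1 h; each compound tested at 15 concentrations, triplicate.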
Chain of Thyrotropin receptor (Homo sapiens) (P16473 whole entry, looked up): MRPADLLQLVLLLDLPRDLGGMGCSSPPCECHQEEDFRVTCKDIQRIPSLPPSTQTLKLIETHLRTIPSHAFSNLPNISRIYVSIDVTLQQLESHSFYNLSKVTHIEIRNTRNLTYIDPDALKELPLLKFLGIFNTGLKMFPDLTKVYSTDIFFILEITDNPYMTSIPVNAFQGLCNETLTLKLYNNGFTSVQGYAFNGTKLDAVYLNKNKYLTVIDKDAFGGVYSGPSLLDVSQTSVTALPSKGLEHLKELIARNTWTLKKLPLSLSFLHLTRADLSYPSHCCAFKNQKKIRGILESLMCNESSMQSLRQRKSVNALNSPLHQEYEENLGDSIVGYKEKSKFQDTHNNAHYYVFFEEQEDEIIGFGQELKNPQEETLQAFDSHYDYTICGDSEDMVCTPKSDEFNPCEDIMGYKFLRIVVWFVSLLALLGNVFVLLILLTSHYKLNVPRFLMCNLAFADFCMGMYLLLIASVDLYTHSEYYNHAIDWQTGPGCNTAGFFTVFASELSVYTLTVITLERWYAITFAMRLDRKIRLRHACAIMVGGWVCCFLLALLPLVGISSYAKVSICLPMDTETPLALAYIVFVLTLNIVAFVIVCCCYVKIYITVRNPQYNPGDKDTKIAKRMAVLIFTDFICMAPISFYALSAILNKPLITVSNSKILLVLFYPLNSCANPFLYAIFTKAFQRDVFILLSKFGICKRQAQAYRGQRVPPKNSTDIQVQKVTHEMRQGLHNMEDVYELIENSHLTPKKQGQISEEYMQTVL

The nature of test [16]: qHTS assay to identify small molecule antagonists of the androgen receptor (AR) signaling pathway using the MDA cell line in the presence of 0.5 nM R1881 - cell viability counter screen (AID 1259242). Also: potency is read from the fitted curve at half-maximal effect; nearly all actives have a fitted effect of over 45% in size. The method in brief:
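R1881 at 0.5 nM final stimulated MDA-kb2 cells during 16 hr compound treatment at 37C. Cytotoxicity read: CellTiter-Fluor fluorescence after 30 min.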

For test [17], the target named is Androgen receptor (Homo sapiens) (UniProt P10275). The experiment in a line: qHTS assay to identify small molecule antagonists of the androgen receptor (AR) signaling pathway using the MDA cell line in the presence of 0.5 nM R1881 (AID 1259243). Also: potency is read from the fitted curve at half-maximal effect; nearly all actives have a fitted effect of over 50% in size. The method, boiled down:
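We exposed MDA-kb2 cells to compounds under 0.5 nM R1881 stimulation for 16 hr at 37C and quantified MMTV-driven luciferase by luminescence.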

Test [18] concerns the target Estrogen receptor beta (Homo sapiens) (UniProt Q92731). The experiment in a line: qHTS assay to identify small molecule agonists of the estrogen receptor beta (ER-beta) signaling pathway (AID 1259377; active = well fitted activation curve with a large enough effect in the signal ratio in the repeat runs, not every such curve was filed as active; the % refers to the signal ratio; also: % is scaled to controls: 0 for no effect and ±100 for the full control effect). The method in brief:
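Measured by fluorescence intensity from a B/G FRET beta-lactamase substrate (2 h, room temperature) in ER-beta-UAS-bla HEK293T cells treated with DMSO-dissolved compounds for 16 hr at 37C and 5% CO2.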

The target is the same in test [19]. The experiment in a line: qHTS assay to identify small molecule antagonists of the estrogen receptor beta (ER-beta) signaling pathway (AID 1259378; active = well fitted inhibition curve with a large enough effect in the signal ratio in the repeat runs, not every such curve was filed as active; the % refers to the signal ratio; also: potency is read from the fitted curve at half-maximal effect). The method, boiled down: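 Antagonist mode: compounds added to beta-lactamase reporter HEK293T ER-beta-UAS cells stimulated with E2 (1nM final), 16 hr at 37C. LiveBLAzer B/G FRET substrate, 2 hours room temperature, fluorescence read-out.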

The target in test [20] is Androgen receptor (Homo sapiens) (UniProt P10275). The experiment in a line: qHTS assay to identify small molecule agonists of the androgen receptor (AR) signaling pathway in the presence of an antagonist (AID 1259381; calls by dose curve; also: % is scaled to controls: 0 for no effect and ±100 for the full control effect; nearly all actives have a fitted effect of over 15% in size). The method, boiled down: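 Using human MDA-kb2 cells with an MMTV promoter–luciferase construct (AR and GR response elements), agonist activity is scored under 3.0uM nilutamide (final) co-treatment; 16hr incubation, 37C, luminescence readout via ONE-Glo.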
Chain of Androgen receptor (Homo sapiens) (P10275 whole entry, looked up): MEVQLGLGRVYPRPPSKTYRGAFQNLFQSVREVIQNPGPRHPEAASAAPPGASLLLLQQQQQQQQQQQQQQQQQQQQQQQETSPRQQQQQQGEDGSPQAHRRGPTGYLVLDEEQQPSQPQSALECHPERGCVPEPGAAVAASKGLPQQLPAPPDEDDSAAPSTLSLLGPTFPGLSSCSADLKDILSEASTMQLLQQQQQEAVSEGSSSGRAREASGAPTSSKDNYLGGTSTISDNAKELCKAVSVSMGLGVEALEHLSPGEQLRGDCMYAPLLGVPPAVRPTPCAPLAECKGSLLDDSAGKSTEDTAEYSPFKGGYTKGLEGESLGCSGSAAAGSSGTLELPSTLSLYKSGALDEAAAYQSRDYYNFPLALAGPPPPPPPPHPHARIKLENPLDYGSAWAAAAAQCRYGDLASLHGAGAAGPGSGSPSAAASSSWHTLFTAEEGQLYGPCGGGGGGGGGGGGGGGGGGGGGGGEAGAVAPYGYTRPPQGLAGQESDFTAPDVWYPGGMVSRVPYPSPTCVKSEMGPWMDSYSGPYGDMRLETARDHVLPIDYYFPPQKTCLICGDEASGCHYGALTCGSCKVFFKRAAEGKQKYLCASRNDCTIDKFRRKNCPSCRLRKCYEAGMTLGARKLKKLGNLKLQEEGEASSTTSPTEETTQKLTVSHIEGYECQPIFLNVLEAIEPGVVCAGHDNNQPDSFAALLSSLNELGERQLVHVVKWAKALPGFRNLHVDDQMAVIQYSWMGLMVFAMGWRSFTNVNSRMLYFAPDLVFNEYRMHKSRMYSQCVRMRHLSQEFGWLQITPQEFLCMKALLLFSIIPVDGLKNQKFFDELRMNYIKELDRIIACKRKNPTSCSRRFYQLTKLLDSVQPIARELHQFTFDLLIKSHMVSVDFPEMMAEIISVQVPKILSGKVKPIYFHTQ

Unmarked numbers belong to inactive results. Results filed as inconclusive are left out. Calls of active or inactive are those of the source. Unless noted, calls follow the shape of the dose curve; as a rule, active = well fitted curve in the direction sought with a large enough effect in the repeat runs; inconclusive = weak or mixed curves; inactive = no such curve, though single readings can be large; an effect the other way counts as inactive or inconclusive.

Chain of Estrogen receptor beta (Homo sapiens) (Q92731 whole entry, looked up): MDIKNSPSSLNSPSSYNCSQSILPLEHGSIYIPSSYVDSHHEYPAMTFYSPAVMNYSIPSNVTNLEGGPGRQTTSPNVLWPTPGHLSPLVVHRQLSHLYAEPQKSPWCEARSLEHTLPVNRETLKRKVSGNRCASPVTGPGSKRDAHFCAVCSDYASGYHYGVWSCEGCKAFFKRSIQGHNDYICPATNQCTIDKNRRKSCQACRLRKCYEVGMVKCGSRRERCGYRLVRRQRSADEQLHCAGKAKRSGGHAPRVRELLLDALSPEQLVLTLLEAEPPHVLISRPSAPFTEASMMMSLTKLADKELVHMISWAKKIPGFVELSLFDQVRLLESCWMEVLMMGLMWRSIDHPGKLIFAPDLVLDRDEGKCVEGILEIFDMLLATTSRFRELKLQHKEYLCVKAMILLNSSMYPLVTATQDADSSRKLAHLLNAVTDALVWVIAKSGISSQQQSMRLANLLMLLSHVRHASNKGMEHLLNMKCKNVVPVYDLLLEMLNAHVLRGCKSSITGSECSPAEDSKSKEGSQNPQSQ

On to `Cc1ccc2c(ccc3ccccc32)c1`, for which the Potency entry in [1], in test [2], in test [3], in test [4], in [5] and in [7] was “inactive” throughout. The Potency result in test [8], in [9], in test [10], in test [11] and in [12] was “inactive” each time. Further, the outcome in test [6] was inactive.

With `C=CC[N+]1([C@H]2C[C@H]3[C@@H]4CC[C@H]5C[C@H](OC(C)=O)[C@@H](N6CCCCC6)C[C@]5(C)[C@H]4CC[C@]3(C)[C@H]2OC(=O)CC)CCCCC1`, the Potency result in test [1], in test [2], in [3], in test [4], in [5] and in test [7] was “inactive” throughout. Also, the Potency result in [8], in test [9], in test [10] and in [15] was “inactive” throughout. The PLD induction in [13] is -0.411% [at 7.66 µM]. The result in test [14] and in [6] was inactive.

On to `CN1CCC(OC(c2ccccc2)c2ccccc2)CC1`, for which the Potency result in test [1], in test [2], in test [13], in [3], in test [4] and in [5] was “inactive” in each case. Further, the Potency entry in [8], in test [9], in test [10], in [11] and in test [15] was “inactive” in each case. Further, the outcome in [14] and in [6] was inactive.

As to `CC(C)(C)c1cc(O)c(C(C)(C)C)cc1O`, the Potency was 54.5 µM (active) in [16]; 19.3 µM (active) in [17]; 43.3 µM (active) in [2]; 61.1 µM (active) in test [4]; 30.6 µM (active) in test [7]; 30.6 µM (active) in test [19]. For the same compound, the figures for the Potency in test [8] and in test [15] were 54.5 µM (active) and 61.1 µM (active), respectively. Besides, the Potency result in test [3], in test [18], in test [20], in [10], in test [11] and in test [12] was “inactive” each time. For the same compound, the result in test [14] and in test [6] was inactive.

Consider `O=C=NC1CCC(CC2CCC(N=C=O)CC2)CC1` (configuration not stated), for which the Potency entry in [1], in test [3], in [18], in [19] and in test [15] was “inactive” each time. The compound was called inactive in [6]. For the same compound, the results for the Potency in [7], in [8] and in [9] were 43.3 µM (active), 30.6 µM (active) and 68.6 µM (active), respectively.

Regarding `c1ccc(-c2nc[nH]c2-c2ccccc2)cc1`, the Potency entry in test [1], in [13], in test [3], in [4], in [5] and in test [18] was “inactive” in each case. For the same compound, the Potency result in [8], in test [9], in test [10], in test [12] and in [15] was “inactive” each time. For the same compound, the call in [14] and in test [6] was inactive.

As for `O=C(NN1CCCC1)NS(=O)(=O)c1ccc(Cl)cc1`, the Potency result in test [1], in test [2], in test [4], in test [5], in [7] and in test [18] was “inactive” each time. For the same compound, the Potency result in test [19], in test [8], in test [9], in [10], in [11] and in test [15] was “inactive” throughout. In [13], the PLD induction is 14% [at 7.66 µM]. The call in test [14] and in [6] was inactive.

For `CCN(CC)C(C)CN1c2ccccc2Sc2ccccc21` (configuration not stated), the Potency entry in [1], in test [2], in test [13], in [3], in test [4] and in [5] was “inactive” throughout. The Potency result in test [7], in [19], in [8], in test [9], in test [10] and in [11] was “inactive” in each case. For the same compound, the Potency entry in test [12] and in test [15] was “inactive” throughout. Moreover, the compound was classed as inactive in test [14] and in test [6].

The record behind these values is PubChem BioAssay (Tox21).
